GDH-TPI counter – GDH-TPI coupled enzyme inhibition counter-screen | GDH-TPI coupled enzyme counterscreen, NADH absorbance | inhibition, % at 4.8 µM | 360,000 tested, 1.2% active | AID 588335; in the data active means inhibition above about 30%;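 further: 0% = DMSO wells and 100% = wells lacking the enzyme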
Rv3671c inh – inhibits the M. tuberculosis serine protease Rv3671c. P9WHR9. inhibition, % at 5.96 µM. 320,000 tested, 0.048% active. AID 2606; in the data active means inhibition above about 38%;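 further: extracellular domain of Rv3671c used as enzyme; 0% = enzyme with DMSO and 100% = no enzyme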
Target sequence (P9WHR9 whole entry, looked up, the tested form may be a part): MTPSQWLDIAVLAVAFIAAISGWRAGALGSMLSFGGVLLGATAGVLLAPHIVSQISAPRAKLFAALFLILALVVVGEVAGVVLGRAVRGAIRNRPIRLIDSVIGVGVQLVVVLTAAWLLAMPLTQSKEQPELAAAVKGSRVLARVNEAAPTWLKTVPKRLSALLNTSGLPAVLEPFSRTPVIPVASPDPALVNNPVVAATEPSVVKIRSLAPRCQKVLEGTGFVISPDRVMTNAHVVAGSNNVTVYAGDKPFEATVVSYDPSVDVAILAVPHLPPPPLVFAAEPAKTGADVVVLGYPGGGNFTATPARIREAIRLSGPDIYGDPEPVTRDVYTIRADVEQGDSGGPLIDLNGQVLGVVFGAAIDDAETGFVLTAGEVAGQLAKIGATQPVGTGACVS
Mtb UGM inh – blocks M. tuberculosis UGM enzyme | P9WIQ1 | purified UGM, fluorescence polarization probe displacement | inhibition, % at 10 µM | 320,000 tested, 0.06% active; in the data active means inhibition above about 10%, passing the limit was not always enough; inconclusive means no clear call, values can overlap the other calls
FadD28 FP inh – blocks FadD28 binding to the bisubstrate probe; fluorescence polarization; inhibition, % at 12.5 µM; 360,000 tested, 0.22% active; AID 588549; in the data active means inhibition above about 8.5%, passing the limit was not always enough; inconclusive means no clear call, values can overlap the other calls
Mtb FBA inh – inhibits M. tuberculosis FBA enzyme | 360,000 tested, 2.3% active | purified M. tuberculosis FBA, fluorescence read-out | inhibition, % at 1 µM; in the data active means inhibition above about 27%;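 further: 0% = vehicle and 100% = reference inhibitor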
Mtb betalactam – beta-lactam sensitization of Mtb H37Rv; M. tuberculosis H37Rv growth with meropenem, percent inhibition; inhibition, % at 25 µM; 330,000 tested, 0.27% active; call rule not given here;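 further: growth measured after seven days incubation then overnight dye step; 0% = bacteria only wells and 100% = bacteria with antibiotic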
* marks the source's active call; other numbers are inactive results; ? = inconclusive; / = not tested or not shown; + = active, no number. Most compounds without a hit are left out; they make up all but 3.7% or so of the library.

SMILES	GDH-TPI counter	Rv3671c inh	Mtb UGM inh	FadD28 FP inh	Mtb FBA inh	Mtb betalactam
Cc1ccc(CCNc2ncnc(Cl)c2N)cc1	1	/	/	0	-4	/
CN(C)c1ccc(C=Nc2ccc(N(C)C)cc2)cc1	32*	-13	0	-1	-1	30
O=[N+]([O-])c1cccc(CON=Cc2cc(Cl)ccc2O)c1	5	/	/	-7	-1	/
CCc1nc2c(OCc3c(C)noc3C)cccn2c1N(C)C(=O)c1ccccc1F	7	/	/	0	-1	/
C=CCNC(=O)c1cc2c(=O)n3ccccc3nc2s1	12	5	-2	-2	+	4
O=C(N/N=C\c1ccc(Cl)s1)c1cccs1	33*	-2	1	-1	-2	63
CC(C)Oc1ccc(CNC(=O)c2ccc3c(c2)N(C)CCS3)cc1	4	5	-1	2	140*	3
O=c1c2ccccc2nnn1CSc1ccc2c(c1)OCCO2	3	2	1	-4	152*	-4
O=C(N/N=C\c1ccc(Sc2ccccn2)o1)c1cccc(Br)c1	32*	0	-1	-4	-1	39
Cc1ccc2nc(-c3ccc(NC(=O)CN4CCN(c5ccccn5)CC4)cc3)sc2c1	30	-4	0	0	40*	2
CC(=O)Nc1ccc2nc(-c3ccc(Br)o3)[nH]c2c1	29	3	-1	-1	3	-5
CCN1CCN(CCCNC(=O)c2cc3c(s2)-c2ccccc2OC3)CC1	30	2	1	-8	/	2
CN(C)c1ccc(CNC(=O)C2Cc3c(-c4cccc(C(N)=O)c4)ccnc3O2)cc1 (configuration not stated)	3	/	/	-4	-4	/
CC(=O)Oc1cccc2c1C(=O)C1CC=CC(OC(C)=O)C1C2=O (configuration not stated)	7	/	/	0	-4	/
Cc1c(C)c2ccc(OCC(=O)N3CCN(Cc4ccccc4)CC3)cc2oc1=O	3	3	0	-1	0	0
O=C(Nc1cccc(S(=O)(=O)N2CCOCC2)c1)C1CC1	2	8	-3	0	1	5
CCCc1cc(NCCCN(C)C)n2c(nc3ccccc32)c1C#N	6	5	0	1	112*	11
CC(C)=C1C(=O)NN(c2ccc(F)c(Cl)c2)C1=O	10	8	0	?	-1	77
COc1ccc(C(=O)C2CCCN(Cc3cnc(C)s3)C2)cc1OC (configuration not stated)	0	-3	1	0	-2	-5
Cc1ccc(CNC(=O)c2ccc(CNS(=O)(=O)c3ccc4c(c3)C(C)(C)C(=O)N4C)cc2)o1	-5	-2	2	-3	2	-4
CCc1cc(=O)oc2c(CN3CCN(C)CC3)c(O)c(Cl)cc12	44*	2	0	0	+	?
CC(C)Cn1cc(C(=O)N2CCC3(CC2)OCCO3)c2c3ccccc3n(C)c2c1=O	11	2	-2	2	37*	0
COc1ccc2c(ccc[n+]2CC(=O)c2ccc(C)cc2)c1	3	3	2	0	31*	8
C/C(=N\NC(=O)c1ccc(N2CCCC2=O)cc1)c1ccc(O)cc1O	33*	23	-1	-2	3	-1
O=C(N/N=C/C(Br)=C/c1ccccc1)c1ccncc1	36*	-2	1	-3	-1	99
SMILES	GDH-TPI counter	Rv3671c inh	Mtb UGM inh	FadD28 FP inh	Mtb FBA inh	Mtb betalactam
CC(C)=CC(=O)N1CCCC(N2CCN(c3ccc(F)cc3)CC2)C1 (configuration not stated)	8	-2	-3	1	1	-2
Cc1nc(C)c(C(=O)N/N=C/c2c[nH]c3ccccc23)s1	24	-1	-3	2	-1	-5
O=C(NN=Cc1ccc2c(c1)OCO2)c1ccccc1	38*	/	/	-2	-1	/
O=C(O)c1cc(-c2cccs2)nc2cc3c(cc12)OCCO3	9	3	1	-3	+	5
Nc1ncc(Br)cc1Br	8	-5	/	-1	1	0
COC(=O)c1ccc(COc2ccc(C=O)cc2OC)o1	1	-2	4	1	2	11
Cc1cccc(N/C=C/C(=O)c2ccc(Cl)cc2)c1	10	-2	1	2	0	0
CCOC(=O)c1cnc2c([N+](=O)[O-])cnn2c1C	37*	0	-2	-1	0	0
Cc1ccc(C)c(S(=O)(=O)N2CCN(C(=O)CN3C(=O)C4CC=CCC4C3=O)CC2)c1 (configuration not stated)	-4	/	/	-2	-2	/
O=C(Nn1c(O)c(C=C2N=c3ccccc3=N2)sc1=S)c1cccc(Cl)c1	19	14	-1	-1	-8	/
CC(=O)c1ccc(Sc2ccccc2N)c([N+](=O)[O-])c1	2	4	-1	-2	2	-4
CS(=O)(=O)NNC(=O)Cn1nnc(-c2ccc(OCc3ccccc3Cl)cc2)n1	-1	-21	2	-2	-3	42
COC(=O)c1ccc(NC(=O)CN2CCC(NC(=O)c3ccccc3F)CC2)cc1	-3	/	/	-4	-2	/
COc1cc(N/C=C(\C(C)=O)c2ccccc2)cc(OC)c1	44*	-1	-3	-2	-3	45
NC(=S)N/N=C/c1ccc(/C=N/NC(N)=S)cc1	111*	-10	-2	-1	-1	/
Cc1c(-c2cccc(NC(=O)c3ccco3)c2)nc2ncccn12	29	9	0	-5	+	-3
Cc1cccn2c(=O)c3cc(C#N)c(=N)n(CCN4CCOCC4)c3nc12	0	/	/	0	53*	/
COc1ccc(N2C(=O)NC(=O)/C(=C\c3ccc([N+](=O)[O-])s3)C2=O)cc1	4	-35	-1	36*	4	/
C#CCN(CC(=O)OCC)S(=O)(=O)CCNC1CC1	/	/	/	-4	-2	/
Cn1c(=O)c2[nH]c(C=Cc3ccc4c(c3)OCO4)nc2n(C)c1=O	31*	/	/	-2	6	/
CCCCNC(=O)c1cc2c(=O)n3cccc(C)c3nc2n(CCN2CCOCC2)c1=N	14	2	0	1	137*	-6
CN(C)C(=O)c1cc(C(=O)c2ccccc2Cl)c[nH]1	-2	1	0	1	-1	-13
COc1ccc(C(CNC(=O)C(C)Oc2ccc(Br)cc2)N2CCCC2)cc1 (configuration not stated)	19	-3	0	-1	-3	-4
